These results are taken from the supplement of paper PMC9254222.

The full ranking holds about 1,100 compounds; the median of “Renilla luciferase signal (cell health) relative to plate median” is about 0.97, and the highest 2% start at about 1.6. Only a selection was taken, and the highest values are over-represented in it overall.

This test has as its system HEK293T (UBE3A T485A transfected, BAR Wnt reporter). Description: Renilla luciferase signal (cell health) relative to plate median (fold (linear ratio)); higher = higher Renilla signal. The conditions noted are these: 24 h. The method in brief:
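HEK293T cells carrying a transfected BAR firefly luciferase Wnt reporter, TK-Renilla and an expression plasmid were exposed to chemicals at 0.01–100 uM for 24 h, with dosing four hours after transfection. Readout used Dual-Glo luciferase. The firefly/Renilla ratio defined Wnt activity and raw Renilla defined cell health, each median-centred per plate. Figures are means of four biological replicates.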

Turning to `C1=CCCC=CCCC=CCC1` [1,5,9-Cyclododecatriene], the Renilla luciferase signal (concentration: 0.1 uM) was 0.691, the Renilla luciferase signal (concentration: 1 uM) turned out to be 0.775, the Renilla luciferase signal (concentration: 10 uM) stood at 0.813 and the Renilla luciferase signal (concentration: 100 uM) is 1.02.

Regarding `O=C(Nc1ccccc1)c1ccccc1I` [Benodanil], the Renilla luciferase signal is, setting by setting: (concentration: 0.1 uM) 0.942; (concentration: 1 uM) 0.924; (concentration: 10 uM) 0.913; (concentration: 100 uM) 0.739.

Turning to `Nc1ccc(/N=N/c2ccccc2)cc1` [4-Aminoazobenzene], the Renilla luciferase signal reads like this: (concentration: 0.1 uM) 0.476; (concentration: 1 uM) 0.565; (concentration: 10 uM) 0.351; (concentration: 100 uM) 0.181.

Regarding `ClC1=C(Cl)C2(Cl)C3C4CC(C5OC45)C3C1(Cl)C2(Cl)Cl` (stereo not given) [Endrin], the Renilla luciferase signal is, setting by setting: (concentration: 0.1 uM) 0.878; (concentration: 1 uM) 0.941; (concentration: 10 uM) 0.842; (concentration: 100 uM) 0.349.

For `ClC1=C(Cl)C2(Cl)C3C4CC(C5OC45)C3C1(Cl)C2(Cl)Cl` (stereo not given) [Dieldrin], the Renilla luciferase signal came out at 1.01 (concentration: 0.1 uM), 0.977 (concentration: 1 uM), 1.07 (concentration: 10 uM) and 0.829 (concentration: 100 uM).

On to `O=c1n(Cl)c(=O)n(Cl)c(=O)n1Cl` [Symclosene], for which the Renilla luciferase signal by setting is: (concentration: 0.01 uM) 1.05; (concentration: 0.1 uM) 0.995; (concentration: 1 uM) 0.923; (concentration: 10 uM) 1.18; (concentration: 100 uM) 1.88.

For `O=C1CCCO1` [4-Butyrolactone], the Renilla luciferase signal runs as follows: (concentration: 0.1 uM) 0.916; (concentration: 1 uM) 0.91; (concentration: 10 uM) 0.928; (concentration: 100 uM) 1.07.

In the case of `NCCO.O=C(O)c1nc(Cl)ccc1Cl` [Clopyralid-olamine], the Renilla luciferase signal by setting is: (concentration: 0.01 uM) 1.41; (concentration: 0.1 uM) 1.18; (concentration: 1 uM) 1.06; (concentration: 10 uM) 1.2; (concentration: 100 uM) 1.53.

For `CS(=O)(=O)NC(=O)c1cc(Oc2ccc(C(F)(F)F)cc2Cl)ccc1[N+](=O)[O-]` [Fomesafen], the Renilla luciferase signal by setting is: (concentration: 0.1 uM) 0.998; (concentration: 1 uM) 1.11; (concentration: 10 uM) 1.03; (concentration: 100 uM) 1.19.

Take `Nc1cnn(-c2ccccc2)c(=O)c1Cl` [Chloridazon]: the Renilla luciferase signal reads like this: (concentration: 0.01 uM) 0.928; (concentration: 0.1 uM) 0.982; (concentration: 1 uM) 0.916; (concentration: 10 uM) 1.1; (concentration: 100 uM) 1.34.

Take `ClC(Cl)=C(c1ccc(Cl)cc1)c1ccc(Cl)cc1`: the Renilla luciferase signal (concentration: 0.1 uM) turned out to be 0.978, the Renilla luciferase signal (concentration: 1 uM) was determined as 1.09, the Renilla luciferase signal (concentration: 10 uM) was determined as 1.13 and the Renilla luciferase signal (concentration: 100 uM) was determined as 1.33.

`CC(C)(O)C(=O)Nc1ccc([N+](=O)[O-])c(C(F)(F)F)c1` [Hydroxyflutamide]: the Renilla luciferase signal amounted to 0.949 (concentration: 0.1 uM), 0.928 (concentration: 1 uM), 0.775 (concentration: 10 uM) and 0.129 (concentration: 100 uM).

As to `Nc1c(Cl)cc([N+](=O)[O-])cc1Cl` [Dicloran], the Renilla luciferase signal (concentration: 0.01 uM) is 0.651; the Renilla luciferase signal (concentration: 0.1 uM) worked out at 0.765; the Renilla luciferase signal (concentration: 1 uM) was found to be 0.894; the Renilla luciferase signal (concentration: 10 uM) was 0.77; the Renilla luciferase signal (concentration: 100 uM) came to 0.167.

On to `FC(F)C(F)(F)OCC(Cn1cncn1)c1ccc(Cl)cc1Cl` (stereo not given) [Tetraconazole], for which the Renilla luciferase signal reads like this: (concentration: 0.01 uM) 1.01; (concentration: 0.1 uM) 1.09; (concentration: 1 uM) 0.957; (concentration: 10 uM) 0.997; (concentration: 100 uM) 0.0289.

With `CCCN(CC)CC1COC2(CCC(C(C)(C)C)CC2)O1` (stereo not given) [Spiroxamine], the Renilla luciferase signal was 0.835 (concentration: 0.01 uM); 1.34 (concentration: 0.1 uM); 1.13 (concentration: 1 uM); 1.06 (concentration: 10 uM); 0.0856 (concentration: 100 uM).

`O=C1C2CC=CCC2C(=O)N1SC(Cl)(Cl)Cl` (stereo not given) [Captan]: the Renilla luciferase signal runs as follows: (concentration: 0.01 uM) 1.19; (concentration: 0.1 uM) 1.04; (concentration: 1 uM) 0.975; (concentration: 10 uM) 1.02; (concentration: 100 uM) 0.036.

`OCCOc1ccccc1` [2-Phenoxyethanol]: the Renilla luciferase signal (concentration: 0.01 uM) stood at 0.629; the Renilla luciferase signal (concentration: 0.1 uM) stood at 0.856; the Renilla luciferase signal (concentration: 1 uM) stood at 0.906; the Renilla luciferase signal (concentration: 10 uM) worked out at 0.983; the Renilla luciferase signal (concentration: 100 uM) was 1.74.

As for `COC(=O)N(OC)c1ccccc1COc1ccn(-c2ccc(Cl)cc2)n1` [Pyraclostrobin], the Renilla luciferase signal reads like this: (concentration: 0.01 uM) 1.35; (concentration: 0.1 uM) 0.995; (concentration: 1 uM) 0.707; (concentration: 10 uM) 0.149; (concentration: 100 uM) 0.113.

Consider `CCC(C)Nc1c([N+](=O)[O-])cc(C(C)(C)C)cc1[N+](=O)[O-]` (stereo not given) [Butralin], for which the Renilla luciferase signal is, setting by setting: (concentration: 0.01 uM) 0.921; (concentration: 0.1 uM) 1.06; (concentration: 1 uM) 0.989; (concentration: 10 uM) 1.04; (concentration: 100 uM) 1.94.

`CC(C)C1(C)N=C(c2nc3ccccc3cc2C(=O)O)NC1=O` (stereo not given) [Imazaquin]: the Renilla luciferase signal was found to be 1.09 (concentration: 0.01 uM); 1.09 (concentration: 0.1 uM); 1.07 (concentration: 1 uM); 1.06 (concentration: 10 uM); 1.38 (concentration: 100 uM).

Regarding `CCOC1Oc2ccc(OS(C)(=O)=O)cc2C1(C)C` (stereo not given) [Ethofumesate], the Renilla luciferase signal (concentration: 0.01 uM) came out at 0.946; the Renilla luciferase signal (concentration: 0.1 uM) turned out to be 1.07; the Renilla luciferase signal (concentration: 1 uM) is 0.964; the Renilla luciferase signal (concentration: 10 uM) came out at 0.843; the Renilla luciferase signal (concentration: 100 uM) came to 1.01.

On to `O=C(NC(=O)c1c(F)cccc1F)Nc1ccc(OC(F)(F)C(F)OC(F)(F)F)c(Cl)c1` (stereo not given) [Novaluron], for which the Renilla luciferase signal reads like this: (concentration: 0.01 uM) 1.08; (concentration: 0.1 uM) 0.982; (concentration: 1 uM) 0.998; (concentration: 10 uM) 0.935; (concentration: 100 uM) 1.48.

Consider `CCCCOC(=O)c1ccccc1C(=O)OCCCC` [Dibutyl phthalate], for which the Renilla luciferase signal (concentration: 0.01 uM) amounted to 1.02; the Renilla luciferase signal (concentration: 0.1 uM) amounted to 1.04; the Renilla luciferase signal (concentration: 1 uM) was 1.02; the Renilla luciferase signal (concentration: 10 uM) amounted to 1.03; the Renilla luciferase signal (concentration: 100 uM) was 0.11.

Take `CCC(C)(NC(=O)c1cc(Cl)c(C)c(Cl)c1)C(=O)CCl` (stereo not given) [Zoxamide]: the Renilla luciferase signal stood at 1.25 (concentration: 0.01 uM); 1.05 (concentration: 0.1 uM); 0.961 (concentration: 1 uM); 0.117 (concentration: 10 uM); 0.0244 (concentration: 100 uM).

Consider `CCNC(=O)NC(=O)/C(C#N)=N/OC` [Cymoxanil], for which the Renilla luciferase signal reads like this: (concentration: 0.01 uM) 1.26; (concentration: 0.1 uM) 1.16; (concentration: 1 uM) 1.08; (concentration: 10 uM) 1.15; (concentration: 100 uM) 2.39.

Regarding `CO/N=C(/C1=NOCCO1)c1ccccc1Oc1ncnc(Oc2ccccc2Cl)c1F` [Fluoxastrobin], the Renilla luciferase signal runs as follows: (concentration: 0.01 uM) 0.875; (concentration: 0.1 uM) 0.941; (concentration: 1 uM) 1.05; (concentration: 10 uM) 0.383; (concentration: 100 uM) 1.63.

On to `O=C(O)COc1nc(Cl)c(Cl)cc1Cl` [Triclopyr], for which the Renilla luciferase signal by setting is: (concentration: 0.01 uM) 0.99; (concentration: 0.1 uM) 0.979; (concentration: 1 uM) 0.95; (concentration: 10 uM) 1.02; (concentration: 100 uM) 1.84.

Regarding `CC(O)CCO` (stereo not given) [1,3-Butanediol], the Renilla luciferase signal by setting is: (concentration: 0.1 uM) 1.06; (concentration: 1 uM) 1.08; (concentration: 10 uM) 1.16; (concentration: 100 uM) 1.47.
